Screening results: PubChem, National Center for Advancing Translational Sciences (NCATS)
Cycloheximide cs: counter-screen hit for Shiga toxin inhibitors, cycloheximide; cell reporter, cycloheximide protein synthesis inhibition counterscreen; max response, %; actives 12% (n = 300,000); AID 2314; in the data active = max response mostly above about 13%, no sharp cut-off; inactive = mostly below about 14%; also: read at 38.3 µM for the half of the compounds with a filed dose
RE007 growth inh: less growth of the S. pombe RE007 Vpr strain. S. pombe RE007 Vpr strain, BacTiter-Glo ATP luminescence, 24 h. Potency, µM (titrated, usually from 92.2 µM), usual class: inhibitors. actives 0.21% (n = 360,000). AID 651644; active = well fitted falling curve with a large enough effect; inconclusive = small, poorly fitted or top-dose-only effect; inactive = no such curve, though single readings can be large or run the other way; also: nearly all actives have a fitted effect of over 50% in size
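Fission yeast RE007 carrying one integrated HIV-1 vpr copy, seeded at OD 0.01 in PMG+AL medium with 23 nL pinned compound. Grown 24 h at 30 degrees; viability read by BacTiter-Glo luminescence after 5 min.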
FBPA Giardia inh: inhibitors of Giardia lamblia fructose-1,6-bisphosphate aldolase; A8B2U2; purified Giardia FBPA; Potency, µM (series often up to 59.6 µM), most hits filed as inhibitors; actives 0.71% (n = 290,000); also: nearly all actives have a fitted effect of over 55% in size
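40 nM FBPA preincubated 10 min at RT with compound (up to 57.5 uM final), then substrate plus GAPDH/TPI/NAD/arsenate coupling and diaphorase/resazurin added. Fluorescence read after 20 min at RT, 525/598 nm.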
Tb PYK inh: blocks Trypanosoma brucei pyruvate kinase. Potency, µM (series often up to 76.8 µM), hits mostly inhibitors. TbPYK enzyme, Kinase-Glo Plus ATP luminescence, 45 min. actives 0.12% (n = 410,000). AID 624173; also: nearly all actives have a fitted effect of over 50% in size
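Activity of T. brucei pyruvate kinase was followed by Kinase-Glo Plus luminescence after the enzyme reacted 45 min at room temperature with 130 uM ADP (final) and substrate. Test compounds were added before ADP at multiple concentrations.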
Shiga toxin inh: Shiga toxin inhibition. Vero cells, Shiga toxin protein synthesis inhibition reporter. inhibition, % at 38.7 µM. actives 9.2% (n = 290,000); in the data active = inhibition mostly above about 28%, no sharp cut-off; inactive = mostly below about 43%
LmPK inhibitor: LmPK (Leishmania mexicana) enzyme inhibition | purified LmPK, Kinase-Glo ATP luminescence, 1 h | Potency, µM (series often up to 57.5 µM), usual class: inhibitors | actives 0.37% (n = 290,000) | Q27686
Target sequence (Q27686 whole entry, looked up): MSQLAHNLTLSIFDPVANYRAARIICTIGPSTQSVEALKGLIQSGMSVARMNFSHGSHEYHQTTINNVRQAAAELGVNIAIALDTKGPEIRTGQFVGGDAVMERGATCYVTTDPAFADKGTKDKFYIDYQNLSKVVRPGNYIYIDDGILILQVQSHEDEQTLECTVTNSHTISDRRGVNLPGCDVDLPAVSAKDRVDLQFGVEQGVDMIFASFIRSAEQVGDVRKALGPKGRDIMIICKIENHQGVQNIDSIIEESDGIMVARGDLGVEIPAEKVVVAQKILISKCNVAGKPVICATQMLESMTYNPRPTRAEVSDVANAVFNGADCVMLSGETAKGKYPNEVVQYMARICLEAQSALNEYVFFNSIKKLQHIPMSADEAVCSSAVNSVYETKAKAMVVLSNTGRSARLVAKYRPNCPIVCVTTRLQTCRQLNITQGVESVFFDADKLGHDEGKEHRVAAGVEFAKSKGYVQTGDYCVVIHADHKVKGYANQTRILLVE
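In 50 mM imidazole pH 7.2 with 7 mM MgCl2, LmPK (0.1 nM) turned over PEP (0.5 mM) and ADP (0.1 mM) for 1 h at room temperature. Luciferase read-out of ATP.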
Hits are given with their value; i = inactive; ? = inconclusive; nt = not tested or not shown. The sample as a whole holds a higher share of hits than the screen did. Unless noted, calls follow the shape of the dose curve; as a rule, active = well fitted curve in the direction sought with a large enough effect; inconclusive = small, poorly fitted or top-dose-only effect, or another doubt; inactive = no such curve, though single readings can be large; an effect the other way counts as inactive or inconclusive.

SMILES	Cycloheximide cs	RE007 growth inh	FBPA Giardia inh	Tb PYK inh	Shiga toxin inh	LmPK inhibitor
Cc1ccnc(SCCn2c(N3CCOCC3)nc3c2c(=O)[nH]c(=O)n3C)n1	nt	i	nt	i	nt	nt
CCc1ccc(NC(=S)NC(=O)CC(C)C)cc1	70.5	i	i	i	19.1	i
Cc1ccc(OC(=O)c2cccc([N+](=O)[O-])c2)c(-n2nc3ccccc3n2)c1	26.7	i	i	i	i	i
CC(C)CCC1(C)NC(=O)N(CC(=O)Nc2ccc3c(c2)OCCO3)C1=O (configuration not stated)	nt	i	nt	i	nt	nt
CCCC/C=C/C(NC(=O)c1ccco1)c1ccccc1 (configuration not stated)	nt	nt	i	nt	nt	nt
O=C(NCCc1ccccc1)c1cnc2sccn2c1=O	43	i	i	i	93	i
CC1CCN(C2=C(NS(=O)(=O)c3ccc(Br)cc3)C(=O)c3ccccc3C2=O)CC1	32.0	i	i	i	38.1	i
Oc1ccc(Br)cc1C1C=C(c2ccc3c(c2)OCO3)NC(c2c(F)cccc2Cl)N1 (configuration not stated)	45.8	nt	nt	nt	81.8	nt
CCOCCCNC(=S)NCCc1ccccc1	43	i	i	i	108	i
C#Cc1cccc(NC(=O)c2ccc3c(c2)C(=O)N(Cc2cccnc2)C3=O)c1	39	i	nt	i	i	i
Cc1ccc(C)c(N(C)C(=O)C2CCN(S(=O)(=O)c3cccc4nsnc34)CC2)c1	nt	nt	nt	i	nt	nt
Cc1nn(Cc2c(Cl)cccc2Cl)c(Cl)c1/C=N/NC(=O)c1cccnc1	15.8	i	i	i	41.3	i
CCOc1ccc(N(CC)S(=O)(=O)N2CCCC(C(=O)NCc3ccccc3OCC)C2)cc1 (configuration not stated)	nt	nt	nt	i	nt	nt
O=C(Nc1ccc(Cl)cn1)Nc1ccccc1Cl	i	i	i	i	i	i
COc1ccc(NC(=O)CSc2nc3cc(OC)c(OC)cc3c3nc(-c4ccccc4)nn23)cc1Cl	nt	nt	nt	i	nt	nt
O=C(/C=C(\O)c1ccccc1)C(=O)NNC(=O)c1ccccc1	39	i	i	i	52	i
COc1cc(/C=C/C(=O)NCc2ccccn2)cc(OC)c1OC	i	i	i	i	i	i
O=C(OCc1cc([N+](=O)[O-])cc2c1OCOC2)c1ccccn1	32.8	i	i	i	i	i
CC(Oc1ccccc1)C(=O)Nc1nnc2n1CCS2 (configuration not stated)	nt	nt	nt	i	nt	nt
CN1CCN(S(=O)(=O)c2cccc(C(=O)Nc3nc(-c4ccccc4)cs3)c2)CC1	24	i	i	i	30	i
Cc1nnc(SCC(=O)N2CCCCC2)s1	18	i	i	i	34	i
O=C(c1ccc(F)cc1)c1cnc(Nc2ccccc2)s1	23	i	i	i	75	i
CC1(C)NC(=O)N(CC(=O)N2CCCC(C(F)(F)F)C2)C1=O (configuration not stated)	nt	i	nt	i	nt	nt
Cc1ccc(-c2nc3cccnc3s2)cc1NC(=O)C1c2ccccc2Oc2ccccc21	29.9	i	i	i	i	i
O=C(CSCc1ccc(F)cc1)NCc1ccco1	21	i	i	i	i	i
SMILES	Cycloheximide cs	RE007 growth inh	FBPA Giardia inh	Tb PYK inh	Shiga toxin inh	LmPK inhibitor
Nc1ccc(C(=O)N/N=C\c2cc(N=Nc3cccc4ccccc34)ccc2O)cc1	18	i	i	i	i	i
COC(=O)C(C)Oc1ccc(-c2nccc(-c3ccc(F)cc3)n2)cc1 (configuration not stated)	i	i	i	i	i	i
CC(=O)Cn1ncc(N2CCOCC2)c(Cl)c1=O	i	nt	i	i	i	i
COC(=O)c1ccccc1NC(=O)c1cnn2cccnc12	i	i	i	i	i	i
COc1cc(CNc2ncnc3ccc(-c4c(C)noc4C)cc23)cc(OC)c1OC	i	nt	i	nt	i	nt
Cc1cc(NC(=O)COC(=O)c2ccccc2[N+](=O)[O-])no1	27.7	i	i	i	i	i
Clc1ccccc1C=NNc1ccccn1	nt	i	nt	i	nt	nt
Cc1ccc2c(C)c(C(=O)N3CCN(Cc4ccc5c(c4)OCO5)CC3)oc2c1C	32	i	i	i	75	i
CCn1c(-c2ccco2)nc2ccccc21	26	i	i	i	77	i
Cc1cc(/C=c2\sc3nc4ccccc4n3c2=O)c(C)n1-c1ccc(C(=O)O)cc1	i	i	i	i	i	i
CCOC(=O)c1c(C)nc(C)c2c(=O)oc3ccccc3c12	33	i	i	i	93	i
O=C1/C(=C/c2ccccn2)SC(=S)N1c1ccc(O)cc1	29.7	i	i	i	67.1	i
Cc1nnc(N2CCN(c3ccccc3)CC2)c2c1nnn2Cc1ccc(F)cc1	nt	nt	nt	i	nt	nt
Cc1ccc(S(=O)(=O)NCCC(=O)NCC(c2ccco2)N2CCCCC2)cc1C (configuration not stated)	nt	i	nt	i	nt	nt
Cc1coc2c(C)c3oc(=O)c(CCC(=O)NCCc4ccc(Cl)cc4)c(C)c3cc12	nt	nt	nt	i	nt	nt
COC(=O)c1cc2occc2n1CC(=O)Nc1ccc(C(C)C)cc1	nt	nt	nt	i	nt	nt
O=C1c2sc3nc4c(c(=O)n3c2C(=O)N1c1ccccc1)CCC4	i	i	i	i	46.8	i
COc1ccc(/C=N/Nc2nc(-c3ccc(C)cc3)c(NC(C)=O)s2)cc1OC	34	i	i	i	55	i
COc1ccc(-n2nc(-c3ccc(C)cc3)c3cnc4cc(F)c(F)cc4c32)cc1	nt	nt	nt	i	nt	nt
O=C(N/N=C/c1ccc(Br)cc1)c1ccc(NC(=O)c2ccccc2)cc1	nt	i	nt	i	nt	nt
CCc1ccc(OCc2ccc(C(=O)O)o2)cc1	64.3	i	i	i	101.1	i
O=C(Nc1cccnc1)Nc1cc(Cl)cc(Cl)c1	i	i	i	i	i	i
Cn1c(=O)c(-c2cc(F)cc(F)c2)nc2cnc(Oc3cccc(Cl)c3)nc21	nt	nt	i	i	nt	nt
O=C(CCCc1cccs1)Nc1nc2c(s1)CCCC2	57.4	i	i	i	30.1	i
CCCOc1ccccc1Cn1c(=O)sc2ccccc21	nt	nt	nt	i	nt	nt
SMILES	Cycloheximide cs	RE007 growth inh	FBPA Giardia inh	Tb PYK inh	Shiga toxin inh	LmPK inhibitor
Cc1ccc(C(=O)Nc2ccc3oc(-c4ccc(C(C)(C)C)cc4)nc3c2)cc1	nt	nt	nt	i	nt	nt
CCN(Cc1ccccc1)C(=O)c1cnn(-c2ccc(F)cc2)c1-n1cccc1	nt	nt	nt	i	nt	nt
COc1ccc(-c2cc(=O)c3ccc(O)cc3o2)cc1	nt	i	i	i	nt	nt
Fc1ccc(SCCc2ccccn2)cc1	52	i	i	i	72	?
O=[N+]([O-])c1ccccc1OCCOc1ccccc1[N+](=O)[O-]	18	i	i	i	50	i
O=C(O)C(=O)Nc1nc(-c2ccc3c(c2)OCCO3)cs1	14	i	i	i	26	i
